Screens (PubChem)
FBW7 activator – activators of human E3 ligase FBW7; AID 1259310; Q969H0; AlphaScreen FBW7–phospho-cyclin E peptide binding, activator screen; 0.13% of 650,000 active; normalized activity (activation), % at 26.1 µM; in the data active = normalized activity above about 1.9%;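 also: purified mutant Fbw7 with reduced substrate affinity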
GPR151 activ – human GPR151 activation; PathHunter beta-arrestin GPR151 cells, luminescence; activation, % at 11.2 µM; 1% of 650,000 active; AID 1508602; Q8TDV0; in the data active = activation above about 4.9%;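 also: 0% = median of compound wells and 100% = cells with positive control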
MITF inh – inhibitors of human MITF | AlphaScreen MITF homodimerization, bead proximity signal | inhibition, % at 2.6 µM | O75030 | 0.91% of 650,000 active; in the data active = inhibition above about 50%;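 also: 0% = vehicle wells with protein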
TEAD-YAP block – TEAD-YAP interaction inhibition; 1.4% of 640,000 active; HEK-TIYL cells, TEAD-Gal4/YAP UAS-luciferase luminescence; inhibition, % at 9.12 µM; in the data active = inhibition above about 32%;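 also: 0% = median of test compound wells and 100% = reference inhibitor wells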
GPR151 confirm – human GPR151 activation, confirmation screen. shares compounds with GPR151 activ. 6,700 tested, under 10 active. GPR151 PathHunter beta-arrestin cells, luminescence, 90 min; % of EA-reagent control over plate median. activation, % at 11.2 µM. AID 1508609;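 active = mean percent activation across replicates above the confirmation screen cutoff of 4.91%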
GPR119 counter – GPR119 activation, counter-screen for GPR151 activators; shares compounds with GPR151 activ; GPR119 PathHunter beta-arrestin cells, luminescence, 90 min; 0 = compound-well median, 100 = enzyme-acceptor control; activation, % at 11.2 µM; 0.3% of 6,700 active;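 active = mean percent activation in the counterscreen above 29.09%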;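 also: counterscreen on off-target GPR119 to flag nonselective hits from the GPR151 activator screen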
Target sequence (Q8TDV5 whole entry, looked up): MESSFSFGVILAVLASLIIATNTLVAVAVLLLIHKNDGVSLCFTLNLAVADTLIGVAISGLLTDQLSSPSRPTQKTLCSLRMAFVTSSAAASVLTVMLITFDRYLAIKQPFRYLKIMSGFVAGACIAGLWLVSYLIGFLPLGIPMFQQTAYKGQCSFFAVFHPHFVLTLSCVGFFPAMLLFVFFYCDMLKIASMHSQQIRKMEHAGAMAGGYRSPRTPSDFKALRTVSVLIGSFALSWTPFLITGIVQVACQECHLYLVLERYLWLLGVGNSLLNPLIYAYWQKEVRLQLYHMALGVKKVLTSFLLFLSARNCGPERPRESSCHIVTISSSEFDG
Active calls of the source: *; x = no result shown; ! = not confirmed by another sample. The list is not random: actives were taken first. Their share in the collection is about 3.5%.

SMILES	FBW7 activator	GPR151 activ	MITF inh	TEAD-YAP block	GPR151 confirm	GPR119 counter
CCOc1ccc(N2CC(C(=O)N3CCC4(CC3)NC(=O)c3ccccc3N4)CC2=O)cc1 (configuration not stated)	0	5.1*	2	-4	0	-7
O=C(COc1ccccc1Br)NN=C1CCCCC1	0	9.7*	14	-2	-1	-6
COc1cc(C2C(C#N)=C(N)Oc3n[nH]c(-c4cccc([N+](=O)[O-])c4)c32)cc(OC)c1O (configuration not stated)	0	6.0*	1	10	-1	8
COc1ccccc1-n1c(CNC(=O)c2ccc(S(=O)(=O)N3CCCCC3)cc2)nnc1SCC(=O)Nc1nccs1	0	5.4*	2	13	-1	-7
CCOc1ccccc1-n1nnnc1SCC(=O)NC(C)(C)C	0	6.9*	-1	3	1	2
COc1cc2nc(Nc3ccccn3)nc(Nc3ccc(Oc4ccccc4)cc3)c2cc1OC	0	-2	-6	-6	x	x
COc1ccc(-c2noc(CN(C(=O)c3ccccc3F)C(C)C)n2)cc1	0	5.4*	16	-5	0	10
COc1ccc(-c2cnnn2-c2ccc(NC(=O)c3ccccc3OC)cc2)cc1OC	0	-1	14	-5	x	x
c1ccc(CN2CCC(Nc3ncc(-c4cccs4)cn3)CC2)cc1	0	6.8*	-3	-10	0	4
COc1ccccc1C1=N/C(=C\c2ccc(Cl)cc2Cl)C(=O)O1	0	1	0	-1	x	x
CCc1cccc(C)c1NC(=O)CSc1ncn[nH]1	0	7.4*	18	4	0	-6
CCCn1c(C)cc(=O)c2cc([N+](=O)[O-])ccc21	0	11*	15	1	0	-6
CCCCN(C)c1nc(N)c([N+](=O)[O-])c(N2CCOCC2)n1	0	5	0	2	x	x
O=C(c1cc(=O)c2ccccc2o1)N1CCC[C@@H]2CN(Cc3ccsc3)CC[C@H]21	0	0	12	-5	x	x
O=C1C(=O)N(C2CCCC2)C(=O)N1Cc1c(-c2ccccc2)nc2ccccn12	0	-1	-4	-1	x	x
CCOC(=O)N1CCN(C(=O)Cn2nnnc2CN(C)C(C)C)CC1	0	5.2*	-6	6	-1	-5
Cc1csc(C(=O)O)c1NC(=O)c1ccc(F)cc1	0	1	-1	-2	x	x
CC12CCC(C(=O)Nc3ccccc3C(F)(F)F)(C(=O)C1=O)C2(C)C (configuration not stated)	0	6.1*	-19	0	0	4
COc1ccc(-c2cn3c(C(=O)N4CCc5ccccc54)csc3n2)cc1	0	19*	-8	5	0	-2
Cc1ccc(-c2csc3nnc(SCC(=O)N4CCOCC4)n23)cc1	1	5.0*	8	0	1	-1
COc1cc2c(cc1/C=C1/C(C)=C(C#N)c3nc(N)c(C#N)c(C)c31)OCO2	0	1	-16	-6	x	x
O=C(O)c1nc(N=Nc2ccc(Br)cc2)[nH]c1C(=O)O	-1	0	22	-4	x	x
COc1ccc(-c2csc(/C(C#N)=C/Nc3ccc(C(N)=O)cc3)n2)cc1OC	0	1	-9	0	x	x
COC(=O)c1nn2c(C(F)(F)F)cc(-c3ccc(OC)cc3)nc2c1Cl	0	0	9	10	x	x
COc1ccc(OC)c(NC(=O)CCN(C)Cc2ccccc2)c1	0	11*	-3	-6	0	-8
SMILES	FBW7 activator	GPR151 activ	MITF inh	TEAD-YAP block	GPR151 confirm	GPR119 counter
CC(C)N(C)Cc1nnnn1CC(=O)NCC(c1ccccc1)c1ccccc1	0	-1	-1	7	x	x
COc1ccccc1NC(=O)c1ccccc1C(F)(F)F	0	1	-5	1	x	x
CCCN(CCC)S(=O)(=O)c1ccc(C(=O)Nc2nc3c(OC)cccc3s2)cc1	0	6.6*	-31	4	0	12
O=C(CN(CCc1ccccc1)S(=O)(=O)c1cc(Cl)ccc1Cl)N1CCCC1	0	18*	21	-3	0	-13
COc1cc(/C=C2\SC(=S)NC2=O)ccc1OS(=O)(=O)c1ccccc1	0	7.9*	11	18	0	6
CC(C)n1c(Nc2ccnn2C)nc2c(Nc3ccc(N4CCOCC4)cc3)ncnc21	0	5.5*	13	-5	0	-3
O=C(Nc1ccc(Cl)cc1Cl)C1CC(=O)N(Cc2ccccc2)C1 (configuration not stated)	0	1	0	4	x	x
COCCSc1ccccc1C(=O)Nc1nnc(CCc2ccccc2)s1	0	0	-3	5	x	x
O=C(Nc1nnc(-c2ccco2)o1)c1nc2ccccc2s1	0	4.9*	4	-31	0	-1
O=C(c1nc2sccn2c1CN1CCCN(c2ccccc2)CC1)N1CCCCC1	0	-1	6	7	x	x
CCNC(=O)C(=O)NCC1OCCCN1S(=O)(=O)c1ccc(C)cc1 (configuration not stated)	0	0	4	6	x	x
O=C(CN(Cc1ccc(Cl)c(Cl)c1)S(=O)(=O)c1ccccc1)NCCCO	0	0	-3	1	x	x
CCOC(=O)CN1C(=O)C2(OCCCO2)c2cc(C)ccc21	0	5.7*	5	6	1	-1
CCC(=O)N(CCCN(C)C)c1nc(-c2ccc(Cl)cc2)cs1	0	6.0*	-9	-3	1	10
Clc1ccc(OCCn2cncn2)cc1	0	6.4*	-18	-5	-1	-7
Cc1oc(-c2ccc(Cl)cc2)nc1CS(=O)CC(=O)NC1CCCCCC1 (configuration not stated)	0	0	8	-12	x	x
COc1cc(C2C(C#N)=C(N)Oc3n[nH]c(-c4cccc([N+](=O)[O-])c4)c32)cc(OC)c1OC(C)=O (configuration not stated)	0	-1	-6	-8	x	x
COc1ccc(C(=O)Nc2c(C)csc2C(=O)O)cc1	0	4.9*	4	-3	-1	4
CCN(CC)CCCNC(=O)c1ccc2c(=O)n(CCN(CC)CC)c(=S)[nH]c2c1	1	0	18	5	x	x
